Holding throughout (experiment): NCI-60 one-dose screen, 48 h (100 = growth as untreated, 0 = no growth, -100 = all killed)
The subject of assay [1] is HCT-15 colon. Particulars: 10 µM unless noted.
Assay [2] deals with HT29 colon. Particulars: 10 µM unless noted.
In assay [3] the test system is SNB-75 CNS. Particulars: 10 µM unless noted.
The test system of assay [4] is SNB-19 CNS. Particulars: 10 µM unless noted.
Assay [5] has as its system U251 CNS. The conditions noted are these: 10 µM unless noted.
Assay [6] has as its system PC-3 prostate. The conditions noted are these: 10 µM unless noted.
Assay [7] concerns SK-MEL-5 melanoma. The conditions noted are these: 10 µM unless noted.
In assay [8] the test system is UACC-62 melanoma. The conditions noted are these: 10 µM unless noted.
Assay [9] relates to LOX IMVI melanoma. The conditions noted are these: 10 µM.
Assay [10] concerns SK-MEL-28 melanoma. The conditions noted are these: 10 µM unless noted.
The subject of assay [11] is SK-MEL-2 melanoma. The conditions noted are these: 10 µM unless noted.
Assay [12] has as its system SN12C renal. The conditions noted are these: 10 µM unless noted.
Assay [13] relates to UO-31 renal. The conditions noted are these: 10 µM unless noted.
The subject of assay [14] is TK-10 renal. The conditions noted are these: 10 µM unless noted.
Assay [15] relates to ACHN renal. The conditions noted are these: 10 µM unless noted.
The test system of assay [16] is CAKI-1 renal. The conditions noted are these: 10 µM unless noted.
The subject of assay [17] is A498 renal. The conditions noted are these: 10 µM unless noted.
The subject of assay [18] is CCRF-CEM leukemia. Particulars: 10 µM unless noted.
Assay [19] has as its system MOLT-4 leukemia. Particulars: 10 µM unless noted.
The subject of assay [20] is EKVX NSCLC. Particulars: 10 µM unless noted.

This is part of a sample that, as a whole, favours compounds with a hit. Of some 83,000 tested, about 20% had one in any assay.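 Single-concentration screen, 48 h exposure, 96-well plates. Endpoint: percent growth. Below 10 = active.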 Values without a mark were called inactive. Calls of active or inactive are those of the source.

`COC(=O)c1ccc(=O)c2nc3/c(=C/O)c(O)cc(=O)c3[nH]c12`: the growth in assay [1] is 10.1%; in assay [2] it was 29.4%; in assay [3] it was 12.6%; in assay [4], 11.6%; in [5], 7.56% (active); in assay [6], 30.5%. The growth in assay [7] was 22%; in [8] it was -3.09% (active); in [9], 19%; in assay [10], 34.2%; in assay [11] it was -7.27% (active); in assay [12], -5.75% (active). Also, the growth in [13] was 5.33% (active); in assay [14] it was 48.1%; in [15], 28.5%; in assay [16], 21.5%; in assay [17], 1.77% (active); in [18] it was 12.6%. Besides, the growth in assay [19] was 3.55% (active).
As to `Cc1ccccc1N=C(N)Nc1ccccc1C` (tested in a mixture with another compound), the growth in assay [1] is 66.5%; in assay [2], 97.3%; in assay [3] it was 99.5%; in [4], 89.1%; in assay [5], 84%; in [6] it was 70.7%. The growth was 73.1% in assay [7]; 90.5% in assay [8]; 93% in assay [9]; 105% in [10]; 85.7% in assay [11]; 82.8% in assay [12]. Moreover, the growth is 71.1% in assay [13]; 67.8% in assay [14]; 77.9% in assay [15]; 52.9% in assay [16]; 96.8% in assay [17]; 9.64% (active) in [18]. The growth in assay [19] was 37.1%.
For `O=[N+]([O-])c1cc(-c2ccccc2)c(O)c([N+](=O)[O-])c1`, the growth in assay [1] is 79.4%; in [2], 92.4%; in [3], 74.3%; in assay [4] it was 68.2%; in assay [5], 84.2%; in assay [6], 78.3%. Further, the growth in assay [7] was 29.2%; in assay [8] it was 32%; in [9], 82.9%; in assay [10] it was 66.2%; in assay [11], 75.2%; in assay [12], 73.7%. Further, the growth in [14] was 89.2%; in assay [15], 87.7%; in [17] it was 82.3%; in assay [18] it was 16.3%; in [19] it was 71.9%.
With `CC(C)=C1C=C2CC[C@@H]3[C@](C)(CCC[C@@]3(C)C(=O)O)[C@H]2CC1`, the growth was 98% in [1]; 108% in [2]; 93.4% in [3]; 98.1% in assay [4]; 96.2% in assay [5]; 97.3% in assay [6]. Moreover, the growth is 96.8% in [7]; 102% in assay [8]; 85.5% in assay [9]; 107% in [10]; 109% in assay [11]; 106% in assay [12]. Moreover, the growth in assay [13] was 88.9%; in assay [14] it was 93.2%; in [15], 104%; in assay [16] it was 99.6%; in assay [17], 109%; in [18], 106%. In assay [19], the growth is 96.6%.
In the case of `Oc1ccc(Br)cc1Sc1cc(Br)ccc1O`, the growth in [1] is 36.6%; in assay [2], 116%; in [3], 59.4%; in assay [4], 41.3%; in [5], 46.9%; in [6], 65.4%. The growth in [7] was 2.54% (active); in [8] it was 7.3% (active); in [9], 43.6%; in assay [10], 38.9%; in assay [11], 54.4%; in [12], 23.9%. In addition, the growth in assay [13] was 32.9%; in assay [14], 115%; in assay [15] it was 47.8%; in assay [16] it was 99.7%; in [18] it was 34.3%; in assay [19], 40.4%.
With `NC(=S)N/N=C\c1nccc2c(C(F)(F)F)cccc12`, the growth in [1] is 28.6%; in assay [2], 18.5%; in assay [3] it was 11.6%; in assay [4], 30.6%; in [5], 5.79% (active); in assay [6] it was 18.6%. The growth in [7] was -41.5% (active); in assay [8], -3.16% (active); in [9], 4.01% (active); in assay [10], 26.6%; in [11], -7.77% (active); in [12], 17.2%. The growth in assay [13] was -35.2% (active); in assay [14], 17%; in assay [15], 6.72% (active); in assay [16], -2.51% (active); in assay [18] it was -9.85% (active); in assay [19] it was -40.2% (active).
In the case of `CN(C)c1ccc(C(=C2C=CC(=[N+](C)C)C=C2)c2ccc(N(C)C)cc2)cc1`, the growth in assay [1] is -19.3% (active); in [2] it was -19.7% (active); in assay [3] it was -49.7% (active); in assay [4], -75.5% (active); in assay [5], -87.9% (active); in assay [6], -31.3% (active). Moreover, the growth was -98.8% (active) in [7]; -54% (active) in [8]; -70.2% (active) in assay [9]; -79.6% (active) in [10]; -44% (active) in assay [20]; -67% (active) in assay [12]. For the same compound, the growth in assay [13] is -97.9% (active); in [15], -95.9% (active); in assay [16] it was -27.5% (active); in [17] it was -91% (active); in [18], -16.6% (active); in assay [19] it was -11.4% (active).
`CCOc1ccc(Nc2nc3c(s2)C(=O)c2ccccc2C3=O)cc1`: the growth is 30.4% in assay [1]; 115% in assay [2]; 76.3% in [3]; 89.9% in assay [4]; 78.9% in assay [5]; 57.4% in assay [6]. The growth was 62.1% in [7]; 56.6% in assay [8]; -5.52% (active) in assay [9]; 106% in assay [10]; 96.4% in assay [20]; 51.3% in [12]. The growth in assay [13] was 72.9%; in assay [14], 127%; in assay [15], 75.1%; in [16] it was 74.2%; in [17], 76.7%; in assay [18], 51.4%. Besides, the growth in [19] is 48.5%.

The record behind these values is PubChem BioAssay (NCI).
